# Assay results as given in the supplement of paper PMC8728848.
# The full list was thinned out, with the strongest signals kept by preference.
# How the values were obtained:
# Test in all cases: glycan array binding signal (z-score within array); higher = stronger binding
# Conditions in all cases: glycan notation: IUPAC condensed, linker removed
# [1] = biological target: Fuc(a1-2)Gal(b1-3)GalNAc(a1-3)[Fuc(a1-2)]Gal(b1-4)GlcNAc
# In short: (§1)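 The Consortium for Functional Glycomics database supplied 3228 glycan arrays, of which those lacking an available protein sequence were dropped. The binding signal, a within-array Z-score, was averaged across arrays of the same protein sequence and across linkers. Negative scores can be read as non-binding.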
# [2] = biological target: Fuc(a1-2)Gal(b1-3)GalNAc(b1-3)Gal
# In short: as §1
# [3] = biological target: Fuc(a1-2)Gal(b1-3)GalNAc(b1-4)[Neu5Ac(a2-3)]Gal(b1-4)Glc
# In short: as §1
# [4] = biological target: Fuc(a1-2)Gal(b1-3)GlcNAc(b1-2)Man(a1-3)[Fuc(a1-2)Gal(b1-3)GlcNAc(b1-2)Man(a1-6)]Man(b1-4)GlcNAc(b1-4)[Fuc(a1-6)]GlcNAc
# In short: as §1
# [5] = biological target: Fuc(a1-2)Gal(b1-3)[Fuc(a1-4)]GlcNAc(b1-2)Man(a1-3)[Fuc(a1-2)Gal(b1-3)[Fuc(a1-4)]GlcNAc(b1-2)Man(a1-3)]Man(b1-4)GlcNAc(b1-4)GlcNAc
# In short: as §1
# [6] = biological target: Fuc(a1-2)Gal(b1-4)Glc6S
# In short: as §1
# [7] = biological target: Fuc(a1-2)Gal(b1-4)GlcNAc(b1-2)Man(a1-3)[Fuc(a1-2)Gal(b1-4)GlcNAc(b1-2)Man(a1-6)]Man(b1-4)GlcNAc(b1-4)[Fuc(a1-6)]GlcNAc
# In short: as §1
# [8] = biological target: Fuc(a1-2)Gal(b1-4)GlcNAc(b1-3)Gal(b1-4)GlcNAc(b1-2)Man(a1-3)[Fuc(a1-2)Gal(b1-4)GlcNAc(b1-3)Gal(b1-4)GlcNAc(b1-2)Man(a1-6)]Man(b1-4)GlcNAc(b1-4)GlcNAc
# In short: as §1
# [9] = biological target: Fuc(a1-2)Gal(b1-4)[Fuc(a1-3)]GlcNAc(b1-3)GalNAc
# In short: as §1
# [10] = biological target: Fuc(a1-2)Gal6S(b1-3)GlcNAc6S
# In short: as §1
# [11] = biological target: Fuc(a1-2)[Gal(a1-3)]Gal(b1-4)GlcNAc(b1-3)[Fuc(a1-2)[Gal(a1-3)]Gal(b1-4)GlcNAc(b1-6)]GalNAc
# In short: as §1
# [12] = biological target: Fuc(a1-2)[Gal(a1-3)]Gal(b1-4)[Fuc(a1-3)]Glc
# In short: as §1
# [13] = biological target: Fuc(a1-2)[GalNAc(a1-3)]Gal(b1-3)GlcNAc(b1-6)GalNAc
# In short: as §1
# [14] = biological target: Fuc(a1-2)[GalNAc(a1-3)]Gal(b1-4)Glc
# In short: as §1
# [15] = biological target: Fuc(a1-2)[GalNAc(a1-3)]Gal(b1-4)GlcNAc
# In short: as §1
# [16] = biological target: Fuc(a1-2)[GalNAc(a1-3)]Gal(b1-4)GlcNAc(b1-2)Man
# In short: as §1
# [17] = biological target: Fuc(a1-3)[Gal(b1-4)]GlcNAc(b1-3)Gal(b1-4)[Fuc(a1-3)]GlcNAc
# In short: as §1
# [18] = biological target: Fuc(a1-3)[Gal(b1-4)]GlcNAc(b1-6)GalNAc
# In short: as §1
# [19] = biological target: Fuc(a1-3)[Gal3S(b1-4)]GlcNAc6S
# In short: as §1
# [20] = biological target: Fuc(a1-4)GlcNAc
# In short: as §1
# [21] = biological target: Gal(b1-3)Gal
# In short: as §1
# [22] = biological target: Gal(b1-3)Gal(b1-4)GlcNAc
# In short: as §1
# [23] = biological target: Gal(b1-3)GalNAc(a1-3)[Fuc(a1-2)]Gal(b1-4)GlcNAc
# In short: as §1
# [24] = biological target: Gal(b1-3)GlcNAc(b1-3)Gal(b1-4)GlcNAc(b1-6)[Gal(b1-3)GlcNAc(b1-3)]Gal(b1-4)Glc
# In short: as §1
# [25] = biological target: Gal(b1-3)[Neu5Ac(a2-6)]GlcNAc(b1-4)Gal(b1-4)Glc
# In short: as §1
# [26] = biological target: Gal(b1-4)Gal
# In short: as §1
# [27] = biological target: Gal(b1-4)GlcNAc(b1-2)Man(a1-3)[GlcNAc(b1-4)][Gal(b1-4)GlcNAc(b1-2)Man(a1-6)]Man(b1-4)GlcNAc(b1-4)GlcNAc
# In short: as §1
# [28] = biological target: Gal(b1-4)GlcNAc(b1-2)[Gal(b1-4)GlcNAc(b1-6)]Man(a1-6)[Gal(b1-4)GlcNAc(b1-2)Man(a1-3)]Man(b1-4)GlcNAc(b1-4)GlcNAc
# In short: as §1
# [29] = biological target: Gal(b1-4)GlcNAc(b1-2)[Gal(b1-4)GlcNAc(b1-6)]Man(a1-6)[Gal(b1-4)GlcNAc(b1-2)Man(a1-3)]Man(b1-4)GlcNAc(b1-4)[Fuc(a1-6)]GlcNAc
# In short: as §1
# [30] = biological target: Gal(b1-4)GlcNAc(b1-3)Gal(b1-4)GlcNAc
# In short: as §1
binder,measurement,setting,value
SabA (Helicobacter pylori) (protein) MGSSHHHHHHSSGLVPRGSHMENLYFQGEDNGFFVSAGYQIGEAVQMVKNTGELKNLNEKYEQLSQYLNQVASLKQSIQNANNIELVNSSLNYLKSFTNNNYNSTTQSPIFNAVQAVITSVLGFWSLYAGNYFTFFVGKKVGDSGQPASVQGNPPFKTIIENCSGIENCAMDQTTYDKMKKLAEDLQAAQTNSATKGNNLCALSGCAATDSTSNPPNSTVSNALNLAQQLMDLIANTKTAMMWKNIVISGVSNTSGAITSTNYPTQYAVFNNIKAMIPILQQAVTLSQSNHTLSASLQAQATGSQTNPKFAKDIYTFAQNQKQVISYAQDIFNLFNSIPAEQYKYLEKAYLKIPNAGSTPTNPYRQVVNLNQEVQTIKNNVSYYGNRVDAALSVARDVYNLKSNQAEIVTAYNDAKTLSEEISKLPHNQVNTKDIVTLPYDKNAPAAGQSNYQINPEQQSNLNQALAAMSNNPFKKVGMISSQNNNGA,glycan array binding signal (z-score),[1],0.026
same,glycan array binding signal (z-score),[2],-0.181
same,glycan array binding signal (z-score),[3],0.208
same,glycan array binding signal (z-score),[4],1.55
same,glycan array binding signal (z-score),[5],3.91
same,glycan array binding signal (z-score),[6],0.21
same,glycan array binding signal (z-score),[7],2.49
same,glycan array binding signal (z-score),[8],0.579
same,glycan array binding signal (z-score),[9],2.43
same,glycan array binding signal (z-score),[10],3.74
same,glycan array binding signal (z-score),[11],2.78
same,glycan array binding signal (z-score),[12],-0.48
same,glycan array binding signal (z-score),[13],-0.962
same,glycan array binding signal (z-score),[14],-0.596
same,glycan array binding signal (z-score),[15],-0.145
same,glycan array binding signal (z-score),[16],-0.319
same,glycan array binding signal (z-score),[17],1.26
same,glycan array binding signal (z-score),[18],1.95
same,glycan array binding signal (z-score),[19],-0.083
same,glycan array binding signal (z-score),[20],2.89
same,glycan array binding signal (z-score),[21],-0.298
same,glycan array binding signal (z-score),[22],-0.637
same,glycan array binding signal (z-score),[23],-0.576
same,glycan array binding signal (z-score),[24],-0.24
same,glycan array binding signal (z-score),[25],0.532
same,glycan array binding signal (z-score),[26],0.204
same,glycan array binding signal (z-score),[27],-0.111
same,glycan array binding signal (z-score),[28],0.291
same,glycan array binding signal (z-score),[29],0.877
same,glycan array binding signal (z-score),[30],-0.924
